# PubChem BioAssay
# Inconclusive results are not listed. Calls of active or inactive are those of the source.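 How the source made its calls, unless noted: active means viability at or under a set limit in both replicates, limit being median viability minus 3 SD (cut at about 48% in these data, passing the limit was not always enough); inconclusive means at or under the limit in just one replicate; inactive means at or above the limit in both replicates.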
# Columns and labels:
# [1] = Her2 expression decrease, cell viability multiplex – SKBR3 breast tumor cells, AlphaScreen, ATP viability, primary screen (AID 461;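 active means Her2 level under about 52% in both replicate screens, with viability over 70% of control, limit read from the data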;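 on Her2 level: lower value means less Her2 protein in the cells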;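 on viability: percent of carrier control wells set as 100% viability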); settings: SKBR3 Her2 protein level, 18-24 h, measured here: SKBR3 viability, ATP luminescence, at 10 µM
# [2] = molecular target: Receptor tyrosine-protein kinase erbB-2 (Homo sapiens) (UniProt P04626); experiment: as above; settings: 18-24 h, at 10 µM, stronger effect = lower value
# [3] = reduced viability of SK-BR-3 breast cancer cells – cell-based, 24 h, human, pilot screen (AID 572;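 active means viability at or below 10% of carrier control in both of two separate runs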;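 further: compound exposure lasted between 18 and 24 h rather than exactly 24 h; 100% = carrier-treated control wells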); settings: SK-BR-3 viability, CellTiter-Glo luminescence, at 10 µM, stronger effect = lower value
# [4] = HUVEC growth inhibition – cell-based, human, primary screen (AID 575;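 active means viability at or below 30% in both replicate assays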;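 further: 100% = median of untreated cell wells with 0.1% DMSO on each plate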); settings: HUVEC proliferation, CellTiter-Glo luminescence, 72 h; at 10 µM; stronger effect = lower value
# [5] = H69AR cell proliferation blockers – human, duplicate replicates, primary screen (AID 580); settings: H69AR lung tumor cells viability, ATP luminescence, 72 h; at 10 µM; stronger effect = lower value;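 further: 100% = mean luminescence of untreated wells and 0% = no signal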
# [6] = MRP1 drug-resistance reversers in H69AR cells – cell-based, doxorubicin co-treatment, pilot screen (AID 601;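 active means viability loss from added drug above about 55%, and viability with drug at most 40%, in both replicates, limit read from the data, passing the limit was not always enough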); settings: CellTiter-Glo, 72 h, at 10 µM; for differential viability (reversal): stronger effect = higher value
# [7] = yeast transport mutant growth inhibition pilot in 384-well plates, post-Golgi transport modulator project (AID 636; in the data active means inhibition above about 31%); settings: absorbance 615 nm, about 18 h, stronger effect = higher value
# [8] = growth suppression of yeast trafficking mutant, preliminary HTS, modulators of trafficking downstream of Golgi apparatus project, 1536-format plate, OD 615 nm (AID 637; in the data active means inhibition above about 30%); settings: yeast transport mutant growth, absorbance 615 nm, 18 h; stronger effect = higher value
# [9] = S. cerevisiae growth inhibition in permissive medium (OD615), pilot counter-assay for S. cerevisiae lifespan shortening project, permissive growth control (AID 705;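 active means growth inhibition above 25% in both replicates, a cutoff set 3 SD above the mean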); settings: OD615, 24 h, at 10 µM, stronger effect = higher value
# [10] = S. cerevisiae growth inhibition in restrictive medium, OD615, pilot screen, restrictive growth control, yeast lifespan reduction project (AID 706;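 active means growth inhibition above a set limit, 3 SD over mean compound inhibition, in both replicates, cut at about 43% in these data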;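 further: modified DeaD lifespan yeast strain shifted to restrictive glucose medium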); settings: OD615, 48 h, at 10 µM, stronger effect = higher value
# [11] = doxorubicin toxicity protection in MRP-1 cells – H69AR cells, CellTiter-Glo, duplicate, MRP-1 activator project, pilot screen (AID 807;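 active means viability increase at or above a cutoff of the median across tested compounds plus 3 SD, cut at about 8.5% in these data, passing the limit was not always enough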;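 further: compound pretreatment 18-22 h then 72 h combined with doxorubicin; 0% = doxorubicin alone and 100% = vehicle without doxorubicin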); settings: H69AR viability with doxorubicin, CellTiter-Glo luminescence; at 10 µM; stronger effect = higher value
# [12] = viability of HCT116 without oncogenic beta-catenin – human colon tumor cells, pilot screen (AID 823;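 active means cell viability at or below a set limit in both duplicate runs, the limit being the all-compound median minus 4 SD, cut at about 23% in these data, passing the limit was not always enough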;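 further: 0% = wells killed by 20 µM Hyamine and 100% = untreated DMSO cell wells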); settings: HCT116 beta-catenin knockout viability, CellTiter-Glo, 60 h; at 10 µM; stronger effect = lower value
# [13] = viability of PTEN-null HCT116 cells – cell-based, HCT116 clonal line, CellTiter-Glo, pilot screen (AID 824;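 active means viability at or below 27.92% in each of two runs, the all-compound median minus 4 SD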;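 further: 0% = 20 µM Hyamine control and 100% = vehicle cell control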); settings: HCT116 PTEN-deleted viability, 60 h, at 10 µM, stronger effect = lower value
# [14] = RAM pathway blockade in budding yeast – dse1pr::URA3 reporter, 5-FOA selection, pilot screen (AID 869;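 active means inhibition over a set limit, the all-compound mean plus 3 SD, in both replicate runs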;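 further: 0% = DMSO wells with no growth and 100% = 10 µM 1-NA-PP1 with full growth; RAM network block rescues cells from 5-FOA so hits raise OD615 growth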); settings: S. cerevisiae dse1pr::URA3 5-FOA growth, OD615, 2 d; at 10 µM; stronger effect = higher value; strain carries analog-sensitive mutant Cbk1 kinase
# [15] = RAM signaling pathway blockade in yeast – S. cerevisiae, Pdr1DBD-CYC8 efflux-inhibited sensitized strain, primary screen (AID 1298;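 active means RAM network inhibition above 8.4% in each of two replicates, 3 SD over the compound average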;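 further: 0% = DMSO untreated cells without growth and 100% = 10 µM 1-NA-PP1 full growth; higher means more yeast growth rescued from 5-FOA killing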); settings: S. cerevisiae cbk1-as DSE1-URA3 strain, 5-FOA growth OD615, 2 d; at 50 µM; stronger effect = higher value
# [16] = H69AR cells + 2 uM doxorubicin, measured here: viability with 2 uM doxorubicin, stronger effect = lower value
# [17] = H69AR cells, compound alone cytotoxicity
# Receptor tyrosine-protein kinase erbB-2 (Homo sapiens), sequence (P04626 whole entry, looked up): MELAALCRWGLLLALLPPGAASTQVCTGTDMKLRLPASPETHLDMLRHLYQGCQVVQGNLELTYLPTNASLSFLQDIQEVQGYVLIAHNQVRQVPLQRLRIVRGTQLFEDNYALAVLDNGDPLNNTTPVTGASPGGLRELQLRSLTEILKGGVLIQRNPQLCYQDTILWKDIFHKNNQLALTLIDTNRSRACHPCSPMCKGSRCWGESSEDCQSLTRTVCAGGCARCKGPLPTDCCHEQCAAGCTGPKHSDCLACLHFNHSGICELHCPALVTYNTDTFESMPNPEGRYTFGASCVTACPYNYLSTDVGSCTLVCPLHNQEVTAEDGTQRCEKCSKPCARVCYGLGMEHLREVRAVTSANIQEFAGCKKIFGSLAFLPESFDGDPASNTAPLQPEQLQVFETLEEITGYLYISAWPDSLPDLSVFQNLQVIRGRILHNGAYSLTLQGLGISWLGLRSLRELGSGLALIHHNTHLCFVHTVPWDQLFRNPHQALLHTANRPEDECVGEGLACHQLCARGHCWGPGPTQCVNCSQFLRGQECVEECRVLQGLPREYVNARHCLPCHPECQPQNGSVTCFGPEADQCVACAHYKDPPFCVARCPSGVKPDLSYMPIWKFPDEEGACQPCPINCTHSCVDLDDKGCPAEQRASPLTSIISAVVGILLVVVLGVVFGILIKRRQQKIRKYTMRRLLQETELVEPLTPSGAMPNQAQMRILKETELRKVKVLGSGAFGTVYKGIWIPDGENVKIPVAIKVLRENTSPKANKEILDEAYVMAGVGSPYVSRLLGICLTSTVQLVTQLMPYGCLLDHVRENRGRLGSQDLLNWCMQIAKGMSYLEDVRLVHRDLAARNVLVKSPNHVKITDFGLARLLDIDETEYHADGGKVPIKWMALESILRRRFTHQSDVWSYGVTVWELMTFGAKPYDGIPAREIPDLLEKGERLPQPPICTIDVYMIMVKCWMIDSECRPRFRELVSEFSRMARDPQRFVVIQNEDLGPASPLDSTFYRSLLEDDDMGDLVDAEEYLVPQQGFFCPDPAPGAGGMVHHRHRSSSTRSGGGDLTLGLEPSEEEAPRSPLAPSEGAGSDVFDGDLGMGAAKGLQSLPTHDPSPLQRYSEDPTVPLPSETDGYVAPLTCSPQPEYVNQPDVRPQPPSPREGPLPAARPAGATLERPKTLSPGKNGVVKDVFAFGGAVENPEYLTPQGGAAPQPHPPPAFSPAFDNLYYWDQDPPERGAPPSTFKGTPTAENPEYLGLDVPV
SMILES,viability [1] [%],Her2 level [2],viability [3],viability [4],viability [5],differential viability (reversal) ([6]; H69AR cells + 2 uM doxorubicin),"viability [6, 16] [%]","viability [6, 17] [%]",inhibition [7],inhibition [8],growth inhibition [9],growth inhibition [10],viability increase [11],viability [12],viability [13],inhibition [14],RAM network inhibition [15]
CCC(=O)Nc1cccc(Br)c1,114,116% (inactive),114% (inactive),113% (inactive),95.4% (inactive),-2.25% (inactive),97.7,95.4,-4.4% (inactive),-8.06% (inactive),-9.21% (inactive),2.72% (inactive),-0.82% (inactive),96.4% (inactive),85.5% (inactive),-0.04% (inactive),-0.05% (inactive)
CCOc1ccc(OCCCCN(C)C)cc1,89,92.5% (inactive),89% (inactive),87.2% (inactive),88.5% (inactive),1.8% (inactive),86.7,88.5,-0.64% (inactive),1.5% (inactive),-10% (inactive),3.69% (inactive),-0.48% (inactive),96.8% (inactive),93.5% (inactive),3.26% (inactive),6.13% (inactive)
CCCN(CCC)C(=O)c1c(C)[nH]c(C(=O)OCC)c1C,98,110% (inactive),98% (inactive),106% (inactive),81.4% (inactive),-12.4% (inactive),93.8,81.4,-0.38% (inactive),-2.33% (inactive),4.14% (inactive),-3.27% (inactive),-3.62% (inactive),92.9% (inactive),86.7% (inactive),2.12% (inactive),1.44% (inactive)
Cc1ccc(Cn2c(=O)c3ccccc3n3c(CCC(=O)O)nnc23)cc1,107,100% (inactive),107% (inactive),92.5% (inactive),98.9% (inactive),7.02% (inactive),91.9,98.9,-5.07% (inactive),0.33% (inactive),2.68% (inactive),7.7% (inactive),-1.33% (inactive),107% (inactive),98.7% (inactive),2.29% (inactive),6.3% (inactive)
Cc1cc(C)n2nc(SCc3nc4ccccc4[nH]3)nc2n1,87.5,81% (inactive),87.5% (inactive),98.3% (inactive),95.7% (inactive),8.56% (inactive),87.2,95.7,2.13% (inactive),3.28% (inactive),-5.58% (inactive),15.5% (inactive),-2.9% (inactive),91.2% (inactive),95.5% (inactive),1.77% (inactive),1.24% (inactive)
CCN1CCN(Cc2ccc(NC(=O)Nc3ccccc3)cc2)CC1,82,106% (inactive),82% (inactive),82.5% (inactive),88.7% (inactive),-0.57% (inactive),89.3,88.7,2.82% (inactive),0.33% (inactive),-11.3% (inactive),-11.3% (inactive),0.37% (inactive),103% (inactive),98.7% (inactive),1.09% (inactive),1.93% (inactive)
CN(C(=O)c1ccco1)c1nnc(C23CC4CC(CC(C4)C2)C3)s1,86,87% (inactive),86% (inactive),60.3% (inactive),75.9% (inactive),-0.595% (inactive),76.5,75.9,-3.73% (inactive),-0.83% (inactive),-8.84% (inactive),-8.94% (inactive),-7.07% (inactive),79.5% (inactive),66% (inactive),0.17% (inactive),5.35% (inactive)
COc1ccc(-n2c(=O)c3c4c(sc3n3cnnc23)CC(C)CC4)cc1 (stereo not given),95.5,88.5% (inactive),95.5% (inactive),67.8% (inactive),72.2% (inactive),21.2% (inactive),51,72.2,-8.11% (inactive),0.98% (inactive),-10.9% (inactive),9.5% (inactive),-5.52% (inactive),87.8% (inactive),92.2% (inactive),-0.585% (inactive),2.05% (inactive)
Cc1cc(N=Cc2cc(Br)ccc2O)no1,108,118% (inactive),108% (inactive),74.4% (inactive),73.1% (inactive),-28.9% (inactive),102,73.1,-3.72% (inactive),-6.67% (inactive),-13% (inactive),-22.7% (inactive),-2.84% (inactive),90.8% (inactive),95.8% (inactive),0.26% (inactive),-1.15% (inactive)
CC1(C)NC(=O)N(CC(O)COc2cccc(F)c2)C1=O (stereo not given),97,112% (inactive),97% (inactive),110% (inactive),101% (inactive),1.67% (inactive),99.8,101,3.73% (inactive),-1% (inactive),-3.19% (inactive),-1.89% (inactive),-0.02% (inactive),99.9% (inactive),97.9% (inactive),1.2% (inactive),1.81% (inactive)
